Assay outcomes (PubChem BioAssay)
Cycloheximide cs – affects cycloheximide protein synthesis inhibition readout, counter-screen; cell reporter, cycloheximide protein synthesis inhibition counterscreen; max response, %; 12% of 300,000 active; in the data active = max response mostly above about 13%, no sharp cut-off; inactive = mostly below about 14%; note: read at 38.3 µM for the half of the compounds with a filed dose; 0% is about no effect
NS1 function inh – blocks influenza NS1 protein function; 0.4% of 270,000 active; Potency, µM (titrated, usually from 46.1 µM), inactives show at the highest dose activity, positive = more growth; calls by dose curve; note: potency is the fitted concentration of half-maximal effect; actives are rising curves; nearly all actives have a fitted effect of over 50% in size
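S. cerevisiae expressing influenza A NS1, grown in glucose, washed, then diluted 1:100 into pH 6.0 -URA galactose medium with 23 nl compound. Growth recovery read as OD600; NS1-free strain serves as control.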
Giardia FBPA inh – Giardia lamblia aldolase inhibition. purified Giardia FBPA. Potency, µM (doses to about 59.6 µM), inactives show at the top dose activity, negative = inhibition, hits mostly inhibitors. 0.71% of 290,000 active. AID 2451; note: potency is the fitted concentration of half-maximal effect; % is set by controls: 0 for no effect and ±100 for the full control effect; nearly all actives have a fitted effect of over 55% in size
Target sequence (A8B2U2 whole entry, looked up): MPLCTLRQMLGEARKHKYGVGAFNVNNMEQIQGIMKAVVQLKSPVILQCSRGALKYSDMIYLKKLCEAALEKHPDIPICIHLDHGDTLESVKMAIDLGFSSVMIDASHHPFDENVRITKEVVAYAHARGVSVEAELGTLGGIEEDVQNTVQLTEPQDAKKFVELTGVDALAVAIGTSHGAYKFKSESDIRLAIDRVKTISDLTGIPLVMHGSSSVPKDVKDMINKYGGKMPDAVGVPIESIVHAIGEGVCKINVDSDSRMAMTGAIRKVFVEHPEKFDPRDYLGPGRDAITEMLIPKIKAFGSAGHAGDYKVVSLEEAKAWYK
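40 nM FBPA preincubated 10 min at RT with compound (up to 57.5 uM final), then substrate plus GAPDH/TPI/NAD/arsenate coupling and diaphorase/resazurin added. Fluorescence read after 20 min at RT, 525/598 nm.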
Shiga inhibitor – Shiga toxin inhibition; Vero cells, Shiga toxin protein synthesis inhibition reporter; inhibition, % at 38.7 µM; 9.2% of 290,000 active; AID 2315; in the data active = inhibition mostly above about 28%, no sharp cut-off; inactive = mostly below about 43%; note: 0% is about no effect
Pf growth 48h – inhibits P. falciparum growth in the first generation, 48 h; P. falciparum luciferase growth in erythrocytes, 48 h; Potency, µM (highest dose often 28.7 µM), for the others: at the top dose activity change, negative = inhibition, usual class: inhibitors; 5.9% of 310,000 active; AID 504832; note: potency is the fitted concentration of half-maximal effect; % is set by controls: 0 for no effect and ±100 for the full control effect
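Luciferase-expressing P. falciparum in infected erythrocytes (2% hematocrit, 0.1% parasitemia final) in RPMI 1640/0.5% Albumax were exposed to compound for 48 hours at 37 C, 5% CO2; growth read as luminescence.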
Pf growth 96h – P. falciparum growth inhibition at 96 hour, primary screen for plastid delayed-death inhibitors. P. falciparum luciferase reporter growth, 96 h. Potency, µM (doses to about 28.7 µM), for inactives: at the highest dose activity change, negative = inhibition, actives largely listed as inhibitors. 6.9% of 320,000 active. AID 504834; note: potency is the fitted concentration of half-maximal effect; % is set by controls: 0 for no effect and ±100 for the full control effect
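P. falciparum expressing integrated firefly luciferase, in erythrocytes at 2% hematocrit, 0.05% parasitemia, incubated with compounds 96 h at 37 C, 5% CO2. Growth inhibition read as loss of luminescence; two-generation exposure targets delayed-death apicoplast inhibitors.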
The depositor's hits bear a star; i = inactive; ? = inconclusive; nt = no result given; [ ] = another dose, or the depositor's remark. This is a sample that favours compounds with a hit; in the whole collection about 21% have one here. Unless noted, calls come from the whole dose curve; as a rule, active = well fitted curve in the direction sought with a large enough effect; inconclusive = small, poorly fitted or top-dose-only effect, or another doubt; inactive = no such curve, though single readings can be large; an effect the other way counts as inactive or inconclusive.

SMILES | Cycloheximide cs | NS1 function inh | Giardia FBPA inh | Shiga inhibitor | Pf growth 48h | Pf growth 96h
CCC(=O)Nc1c(OC(=O)CC)ccc2c(C)cc(=O)oc12 | -5 | -2% | 8% | 10 | -9% | 3.7µM*
CCn1ncc(Br)c1C(=O)Nc1ccc(-c2ccno2)cc1 | 9.8* | -1% | nt | 7 | -10% | ?
Cn1nccc1NC(=O)Nc1cccc(Cl)c1 | -2 | -3% | -5% | -1 | -3% | -3%
O=C(Nc1nc2ccccc2[nH]1)c1cccc(Br)c1 | 20* | -14% | 21% | 82* | -19% | -53%
Nc1ccc(C(=O)N/N=C/c2c[nH]c3ccccc23)cc1 | 29* | -2% | 6% | 51 | 13% | 50%
CCCCc1nc2c(c3c1C[C@H](C)OC3)CN(C(=O)Nc1cccc(C#N)c1)CC2 | nt | nt | 1%[12.9 µM] | nt | nt | nt
CCc1ccccc1N(C(C)=O)c1nc(CN=C=S)cs1 | 1 | nt | -1% | -5 | ? | ?
CCN1CCN(c2ccc(S(=O)(=O)N3CCCCC3)cc2NC(=O)c2ccccc2)CC1 | nt | nt | nt | nt | ? | -13%
Cc1ccc(S(=O)(=O)N(Cc2ccccc2F)C(=O)N2CCN(C)CC2)cc1 | nt | nt | nt | nt | ? | 7%
Cn1cc(C(c2ccccc2OCC(=O)O)c2cn(C)c3ccccc23)c2ccccc21 | -1 | ? | ? | -10 | 32% | 5.2µM*
C/C=C1\C(OC2OC(CO)C(O)C(O)C2O)OC=C(C(=O)OC)C1CC(=O)OCC1C(C)C(OC(=O)CC2C(C(=O)OC)=COC(OC3OC(CO)C(O)C(O)C3O)/C2=C\C)CC1C(CO)CO (configuration not stated) | 5 | -2% | -8% | -13 | 45% | 29%
O=C(Cc1ccccc1)NCC(=O)N/N=C/c1ccc(Cl)cc1 | -3 | 1% | 6% | 7 | -12% | -9%
COc1cccc(N2CCN(C(=O)CCc3nnc4ccc(N5CCOCC5)nn34)CC2)c1 | -2 | 22% | -3% | -6 | -3% | 12µM*
Cc1cccc([C@@H]2[C@@H]3C(=O)N(Cc4ccccc4)C(=O)[C@@H]3[C@]3(Cc4ccccc4)C(=O)N(c4ccccc4)C(=O)N23)c1 | nt | nt | nt | nt | 10µM* | 8.3µM*
COc1ccc(/C=C/CN2CCN(CC(C)C)C(CCO)C2)cc1 (configuration not stated) | 13 | 1% | 0% | 23 | ? | 4.1µM*
Cc1c(Cl)cccc1NC(=S)N=Nc1c(O)n(CN2CCOCC2)c2ccccc12 | -4 | -28% | -1% | -6 | 3.7µM* | 414%
O=C(O)CCC(=O)NNC(=O)COc1ccc2ccccc2c1Br | -2 | 0% | 1% | 17 | 6% | 11%
COc1ccccc1NS(=O)(=O)c1cc([N+](=O)[O-])ccc1N/N=C/c1c(C)[nH]c2ccccc12 | -5 | 9% | -2% | -20 | 10µM* | nt
CNc1nc(SC)n(C)c(=O)c1N=O | -5 | 1% | -5% | -10 | 2% | ?
Cc1ccc2c(c1)cc1c(=O)n(CC(=O)NCCCc3ccccc3)nc(C)n12 | -1 | 14% | nt | 4 | 13% | 32%
Cc1ccc2cc(CN(CCN3CCCC3)C(=O)Nc3ccc(F)cc3)c(=O)[nH]c2c1C | -4 | ? | -2% | -9 | 13µM* | -11%
Cc1ccc(N2C(=O)N(CC(=O)Nc3cc(F)ccc3C)C(=O)C2C)cc1 (configuration not stated) | nt | nt | nt | nt | 9% | 28%
COc1ccc(/C=C/C(=O)N(C)C2CCCCC2)cc1Br | 26* | 3% | -4% | 78* | -9% | 0%
COc1cccc(-c2cc(C(=O)Nc3ccc([N+](=O)[O-])cn3)c3ccccc3n2)c1 | 3 | 9% | 1% | -6 | ? | -6%
CN(C(=O)CN1C(=O)c2cccc(N)c2C1=O)C1CCCCC1 | nt | nt | nt | nt | -17% | -17%
SMILES | Cycloheximide cs | NS1 function inh | Giardia FBPA inh | Shiga inhibitor | Pf growth 48h | Pf growth 96h
CC(C)Sc1oc(-c2ccco2)nc1S(=O)(=O)c1ccc(F)cc1 | 1 | -12% | ? | 22 | ? | 15µM*
Nc1nc2ccccc2cc1-c1cccs1 | 61* | -5% | 1% | 94* | -14%[0.00184 µM] | 68%
CN(C)S(=O)(=O)c1ccc(N2CCCC2)c(C(=O)NC(c2ccccc2)c2ccccc2)c1 | -6 | 8% | 1% | -17 | 0.83µM* | nt
Cc1oc(-c2cccc(Cl)c2)nc1CN1CCC(C(=O)N2CCN(c3ccccc3F)CC2)CC1 | -1 | -9% | 2% | 5 | ? | 12%
CC(=O)c1c(C)[nH]c(C(=O)NCc2ccc(F)cc2)c1C | 3 | nt | 3% | 34 | 2% | 10%
O=[N+]([O-])c1ccc(-c2ncc(-c3ccc(Br)cc3)o2)cc1 | -2 | 3% | 5% | -6 | 67% | 103%
